A short description of this experiment: inducers of human heat shock response, cell-based, HSE luciferase (AID 1611). Conditions: human cells, HSE-luciferase heat shock reporter; stronger effect = higher value.
With `Cc1nnc(NS(=O)(=O)c2ccc(N)cc2)s1`, the fold change is 0.85.
For `Cc1ccc(C(=O)c2ccc(CC(=O)O)n2C)cc1` the value was 279; for `O=C(O)C1CCCNC1` (stereo not given), 0.81.
The value for `CC1CCC(NC(=O)N(CCCl)N=O)CC1` (stereo not given) was 0.95; that for `CCOC(=O)C(Cc1ccc(O)cc1)NC(C)=O` (stereo not given) was 0.71; that for `CC(=O)Nc1ccccc1` was 0.93.
For the molecule `NC(=O)c1ccc[n+]([C@@H]2O[C@H](COP(=O)([O-])OP(=O)(O)OC[C@H]3O[C@@H](n4cnc5c(N)ncnc54)[C@H](O)[C@@H]3O)[C@@H](O)[C@H]2O)c1`, the fold change was 1.11.
Take `CN1CCN(CC(=O)N2c3ccccc3C(=O)Nc3cccnc32)CC1`: the fold change was 1.06.
The value for `C[C@@H]1O[C@@H](O[C@H]2[C@H](Oc3cc(O)c4c(c3)O[C@H](c3ccc(O)cc3)CC4=O)O[C@H](CO)[C@@H](O)[C@@H]2O)[C@H](O)[C@H](O)[C@H]1O` was 1.36; that for `CC(=O)Nc1nnc(S(N)(=O)=O)s1` was 0.33.
As to `Nc1ccc(S(=O)(=O)Nc2cnc3ccccc3n2)cc1`, the fold change is 1.17.
Regarding `CC[C@@H](C(=O)C(C)[C@@H](O)[C@H](C)CCc1ccc(C)c(O)c1C(=O)O)C1OC(CC)(C2CC[C@](O)(CC)[C@H](C)O2)C[C@@H]1C` (stereo not given in full), the fold change worked out at 1.12.
For `CCN(CCCCOC(=O)c1ccc(OC)c(OC)c1)C(C)Cc1ccc(OC)cc1` (stereo not given), the fold change was 1.27.
As for `Cc1cc(-c2ccccc2)nnc1NCCN1CCOCC1`, the fold change is 0.98.
As to `Nc1ncnc2c1ncn2[C@@H]1O[C@H](CO)[C@@H](O)[C@@H]1O`, the fold change was determined as 1.52.
For `CCN(CC)C(C)CN1c2ccccc2Sc2ccccc21` (stereo not given) the value was 1.55; for `C=C(C)[C@H]1CC=C(C(=O)O)CC1`, 1.32; for `O=c1ccn([C@@H]2O[C@H](COP(=O)(O)OP(=O)(O)OP(=O)(O)O)[C@@H](O)[C@H]2O)c(=O)[nH]1`, 1.15.
For `COc1ccc(C(=O)c2ccccc2)c(O)c1` the value was 0.92; for `O=C1NS(=O)(=O)c2ccccc21`, 0.91; for `CCN1CCCC(OC(=O)C(c2ccccc2)c2ccccc2)C1` (stereo not given), 0.74.
The value for `Nc1ncn([C@@H]2O[C@H](CO)[C@@H](O)[C@H]2O)c(=O)n1` was 1.3; that for `CN[C@@H]1[C@H](OC2[C@H](O[C@H]3[C@H](O)[C@@H](O)[C@H](N=C(N)N)[C@@H](O)[C@@H]3N=C(N)N)O[C@@H](C)[C@]2(O)C=O)O[C@@H](CO)[C@H](O)[C@H]1O` (stereo not given in full) was 1.17; that for `O=C(O)c1ccccc1OP(=O)(O)O` was 1.04.
As for `CC(Cc1ccc(O)c(O)c1)(NN)C(=O)O` (stereo not given), the fold change was determined as 1.02.
On to `O=C(OCC(O)CO)c1ccccc1Nc1ccnc2cc(Cl)ccc12` (stereo not given), for which the fold change was 0.5.
The value for `CN1C2CC(OC(=O)[C@H](CO)c3ccccc3)C[C@H]1[C@H]1OC21` (stereo not given in full) was 1.34; that for `Cn1c(=O)[nH]c2ncn(C)c2c1=O` was 1.88; that for `NCCCC(N)CC(=O)NCC1NC(=O)C(CO)NC(=O)C(N)CNC(=O)C(C2CCN=C(N)N2)NC(=O)/C(=C/NC(N)=O)NC1=O` (stereo not given) was 0.59.
Regarding `CCCCCC(=O)O[C@]1(C(C)=O)CCC2C3CCC4=CC(=O)CC[C@]4(C)C3CC[C@@]21C` (stereo not given in full), the fold change came out at 1.47.
The value for `Nc1nccs1` was 1.19; that for `O=c1[nH]cc(F)c(=O)[nH]1` was 0.52.
The value for `Oc1c(I)cc(I)c2cccnc12` was 1.19.
The value for `NC[C@H]1O[C@H](O[C@H]2[C@H](O)[C@@H](O[C@H]3O[C@H](CO)[C@@H](O)[C@H](N)[C@H]3O)[C@H](N)C[C@@H]2N)[C@H](O)[C@@H](O)[C@@H]1O` was 1.87; that for `OCc1ccccc1O[C@@H]1O[C@H](CO)[C@@H](O)[C@H](O)[C@H]1O` was 1.04; that for `CO[C@H]1C[C@H](O[C@H]2[C@H](C)[C@@H](OC3O[C@H](C)C[C@H](N(C)C)[C@H]3O)[C@@H](C)C[C@]3(CO3)C(=O)[C@H](C)[C@@H](O)[C@@H](C)[C@@H](C)OC(=O)[C@@H]2C)O[C@@H](C)[C@@H]1O` (stereo not given in full) was 0.75.
Take `O=C1c2cccc(O)c2C(=O)c2c(O)cccc21`: the fold change is 0.86.
Turning to `C=Cc1c(C)c2cc3[nH]c(cc4nc(cc5nc(cc1[nH]2)C(C)=C5CCC(=O)O)C(CCC(=O)O)=C4C)c(C)c3C=C`, the fold change is 1.09.
For `OC[C@H]1O[C@@H](O[C@@H]2[C@@H](CO)O[C@](O)(CO)[C@H]2O)[C@H](O)[C@@H](O)[C@H]1O` the value was 0.82.
With `O=C1C(CCS(=O)c2ccccc2)C(=O)N(c2ccccc2)N1c1ccccc1` (stereo not given), the fold change is 0.91.
